# Source: PubChem BioAssay
# Compounds with a hit are over-represented: about 19% of the library has one in this group of screens.
# HT1080 IDH1KD tx: qHTS for induction of synthetic lethality in tumor cells producing 2HG: qHTS for the HT-1080-IDH1KD cell line; HT-1080 IDH1 knockdown viability, ATP luminescence, 48 h; Potency, µM (series often up to 46.1 µM), without a hit: at the highest dose activity, negative = toxicity, usual class: cytotoxic; actives 2% (n = 360,000);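 further: potency means the concentration at half of the fitted maximal effect; 0% = DMSO wells and -100% = cell-free medium wells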
#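 Assay cells: HT-1080 with IDH1 knockdown, 750 per well, RPMI/5% FBS. Exposure: 48 h at 37 °C following 2 h pre-incubation. Read: CellTiter-Glo luminescence; fitted concentration-response, curve class assigned.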
# DT40 TDP1 no CPT: qHTS for Inhibitors of human tyrosyl-DNA phosphodiesterase 1 (TDP1): qHTS in cells in absence of CPT | DT40 Tdp1-/- hTDP1 cells, no CPT, ATP luminescence, 48 h | Potency, µM (series often up to 46.2 µM), inactives show at the highest dose activity change, negative = growth inhibition, actives largely listed as inhibitors | actives 15% (n = 420,000) | AID 686978, 2013; further: potency means the concentration at half of the fitted maximal effect; nearly all actives have a fitted effect of over 55% in size
#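 Seeded 400 DT40-hTDP1 cells/well (vehicle DMSO, no 20 nM CPT); pinned compounds; ≥48 hr at 37 °C; CellTiter-Glo luminescence as viability measure.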
# HT1080-NT tox: qHTS for induction of synthetic lethality in tumor cells producing 2HG: qHTS for the HT-1080-NT fibrosarcoma cell line; HT-1080-NT fibrosarcoma viability, CellTiter-Glo ATP luminescence, 48 h; AID 686970, 2013; Potency, µM (highest dose often 46.1 µM), without a hit: at the top dose activity, negative = less viability, most hits filed as cytotoxic; actives 1.6% (n = 360,000);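 further: NT is the 2HG producing partner of a matched IDH1 knockdown line; potency means the concentration at half of the fitted maximal effect; 0% = DMSO-treated cells and -100% = media-only wells without cells; nearly all actives have a fitted effect of over 55% in size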
#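 HT-1080-NT fibrosarcoma cells (2HG-overproducing), 750 cells/well in RPMI with 5% FBS, dosed after 2 h and incubated 48 h at 37C. CellTiter-Glo luminescence normalized to DMSO and no-cell wells; concentration-response curves fitted and classed.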
# DT40 TDP1 CPT: qHTS for Inhibitors of human tyrosyl-DNA phosphodiesterase 1 (TDP1): qHTS in cells in presence of CPT; actives 12% (n = 420,000); chicken DT40 Tdp1-/-;hTDP1 cells + 20 nM CPT, ATP luminescence, 48 h; AID 686979, 2013; Potency, µM (highest dose often 46.2 µM), inactives show top-dose activity change, negative = growth inhibition, usual class: inhibitors; further: potency means the concentration at half of the fitted maximal effect; nearly all actives have a fitted effect of over 55% in size
#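 Chicken DT40 Tdp1-/- cells complemented with human TDP1, 400 cells/well, exposed to compounds plus 20 nM camptothecin for at least 48 h at 37 C; viability read as ATP content by CellTiter-Glo luminescence.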
# IL-1B inflam inh: qHTS for Inhibitors of Inflammasome Signaling: IL-1-beta AlphaLISA Primary Screen | THP-1 LPS/ATP IL-1B secretion, AlphaLISA, 16 h; stronger effect = lower value | activity change, % at 57.5 µM | actives 4.7% (n = 360,000); in the data active means activity change below about -50%; inconclusive means mostly about -30% to -49%
#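 THP-1 cells pretreated 1 hr with compounds (up to 57.5 uM final), then stimulated with LPS (250 ng/mL final) plus ATP (1.25 mM final); secreted IL-1B measured by AlphaLISA after 16 hr, decreased signal indicating inhibition.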
# Numbers without * were called inactive; ? = inconclusive; nt = no result shown; [ ] = remark or other dose. Unless noted, the call rests on the fitted dose curve; in most records, active means well fitted curve in the direction sought with a large enough effect; inconclusive means small, poorly fitted or top-dose-only effect, or another doubt; inactive means no such curve, though single readings can be large; an effect the other way counts as inactive or inconclusive. Unless noted, on the % scale 0 is the no-effect control and ±100 the full control effect.
SMILES,HT1080 IDH1KD tx,DT40 TDP1 no CPT,HT1080-NT tox,DT40 TDP1 CPT,IL-1B inflam inh
CC(=O)Oc1ccc(Cn2c(C)c(C(=O)NCc3cccc(C(F)(F)F)c3)sc2=O)cc1,?,?,?,?,-27
COc1cccc(N2CCN(C(=O)C3CCN(S(=O)(=O)c4cccs4)CC3)CC2)c1,-6%,13µM*,-18%,?,18
CCNc1nc(NCC)nc(-n2nc(C)cc2C)n1,0.89µM*,2.6µM*,2µM*,2.3µM*,-2
Cc1cccc(-n2ncc3c(Nc4c(C)cc(C)cc4C)ncnc32)c1,nt,4.6µM*,nt,3.3µM*,nt
Cc1ccc(-n2nc(C)c3c(C)c(CCC(=O)NCc4ccco4)c(C)nc32)cc1,-1%,?,-1%,23µM*,-22
CN(C)c1ccc(N=Nc2ccc(C(=O)O)cc2)cc1,2%,2%,4%,0%,31
CCC(=O)N1c2ccc(S(=O)(=O)N3CCN(c4cc(C)ccc4C)CC3)cc2CC1C (centres undefined),-11%,?,-27%,?,-14
CC(C)(CNC(=O)c1cnn(-c2ncc3c(n2)-c2ccccc2CC3)c1C1CC1)N1CCOCC1,nt,1%,nt,-10%[9.04 µM],nt
CCN1/C(=C2\OC(=S)N(C)C2=O)Sc2ccccc21,15%,-17%,?,-9%,8
Cc1ccc(NC(=O)CCC(=O)N2Cc3ccccc3Oc3ncccc32)cc1Cl,nt,?,nt,23µM*,nt
O=C1Nc2ccc(S(=O)(=O)Nc3ccccc3O)c3cccc1c23,nt,-22%,nt,0%,nt
COc1ccc(CNC(=O)c2nc(SCc3ccc(C)cc3)ncc2Cl)cc1,nt,?,nt,-10%,nt
O=C(Nc1cccc(S(=O)(=O)NC2=NCCCCC2)c1)c1cc(-c2ccco2)nc2ccccc12,-30%,9.2µM*,?,?,5
O=C(O)C1(Nc2ccccc2Cl)CCCC1,12%,-7%,18%,6%,13
CCOC(=O)c1c(N)n(-c2ccc(CC)cc2)c2nc3ccccc3nc12,nt,?,nt,23µM*,nt
COc1ccc(-c2cn[nH]c2-c2ccc(OCc3ccccc3)cc2O)cc1,?,?,-7%,?,-99*
O=C(CSc1nncs1)NC(=O)NC1CCCC1,1%,-16%,2%,-5%,-15
O=c1ccc2cc(O)c(O)cc2o1,?,?,?,16µM*,19
Cc1cccc(Oc2ncc(-c3ccc(Cl)cc3)cn2)c1C,-21%,21µM*,-15%,?,-25
CCOC(=O)c1c(C)nc2sc3c(=O)n(-c4ccc(C(C)=O)cc4)cnc3c2c1-c1ccc(OC)cc1,16%,16µM*,12%,-113%,37
COc1cccc(C(=O)NCc2cn3ccccc3n2)c1,nt,17%,nt,3%,nt
C=CCSC1=N/C(=C\C=C\c2ccco2)C(=O)S1,5%,18µM*,-1%,23µM*,-9
O=C(CSc1nc(=O)[nH]c2c1CCCC2)NCc1ccccc1Cl,nt,8%,nt,-26%,nt
COc1cccc(/C=N/Nc2ccc([N+](=O)[O-])cn2)c1O,1.2µM*,2.9µM*,0.65µM*,3.3µM*,-76*
CCN(C(=O)c1coc(=O)c(Br)c1)c1ccc2c(c1)OCO2,?,1µM*,?,1.5µM*,-11
CCCc1nc2ccccc2c(C(=O)OCC(=O)Nc2cccc(S(=O)(=O)N3CCOCC3)c2)c1CC,?,?,?,12µM*,-10
